# Results filed as inconclusive are left out. Where a call stands in place of a potency, no number is given. Calls of active or inactive are those of the source. Unless noted, calls come from the whole dose curve; as a rule, active = well fitted curve in the direction sought with a large enough effect; inconclusive = small, poorly fitted or top-dose-only effect, or another doubt; inactive = no such curve, though single readings can be large; an effect the other way counts as inactive or inconclusive.
# Assays:
# [1] = qHTS Assay for Lipid Storage Modulators (AID 1519; calls by dose curve); settings: Drosophila S3 cells, BODIPY lipid droplet/cell ratio, laser cytometry, cells loaded with oleic acid; for activity change, negative = inhibition: at 25.7 µM (top of the series)
# Method in brief: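 Cells seeded at 5,000 per well were treated with compounds over a concentration series and loaded with oleic acid (400 uM, as added). Lipid droplet fluorescence (488 nm excitation, 500-530 nm channel) was read by laser-scanning cytometry and normalized to 20 uM Triacsin C.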
# [2] = molecular target: ATP-dependent 6-phosphofructokinase (Trypanosoma brucei brucei) (UniProt O15648); experiment: qHTS Assay to Find Inhibitors of T. brucei phosphofructokinase: hit validation (AID 492961);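 note: luminescence reports ADP formed as PFK phosphorylates fructose-6-phosphate with ATP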; settings: T. brucei PFK, ADP-Glo luminescence; series mostly up to 24.3 µM
# Chain of ATP-dependent 6-phosphofructokinase (Trypanosoma brucei brucei) (O15648 whole entry, looked up): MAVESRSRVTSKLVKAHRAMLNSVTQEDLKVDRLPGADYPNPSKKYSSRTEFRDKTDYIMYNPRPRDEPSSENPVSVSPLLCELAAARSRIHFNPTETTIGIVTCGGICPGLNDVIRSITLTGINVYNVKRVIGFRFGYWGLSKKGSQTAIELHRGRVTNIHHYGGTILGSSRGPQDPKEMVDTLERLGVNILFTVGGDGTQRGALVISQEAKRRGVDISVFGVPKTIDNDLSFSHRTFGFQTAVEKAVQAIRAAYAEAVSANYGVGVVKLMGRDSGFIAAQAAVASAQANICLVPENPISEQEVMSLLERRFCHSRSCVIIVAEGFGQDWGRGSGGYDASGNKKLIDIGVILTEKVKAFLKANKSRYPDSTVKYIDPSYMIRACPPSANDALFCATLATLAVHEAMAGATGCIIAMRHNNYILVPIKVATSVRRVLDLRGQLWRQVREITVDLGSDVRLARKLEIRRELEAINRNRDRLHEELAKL
# Method in brief: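 Compounds titrated; %activity normalized to 0x and 1x enzyme controls, curve-fitted. Readout: ADP-Glo luminescence after 45 min room-temperature reaction of 1.25 nM PFK, 0.1 mM ATP, 0.5 mM F6P, pH 8.0.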
# [3] = molecular target: Luciferin 4-monooxygenase (Photinus pyralis) (UniProt P08659); experiment: Biochemical firefly luciferase enzyme assay for NPC (AID 624030);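 note: purified P. pyralis luciferase at 10 nM with luciferin and ATP substrate; nearly all actives have a fitted effect of over 70% in size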; settings: purified P. pyralis luciferase, luminescence, 5 min; series mostly up to 24.9 µM
# Chain of Luciferin 4-monooxygenase (Photinus pyralis) (P08659 whole entry, looked up): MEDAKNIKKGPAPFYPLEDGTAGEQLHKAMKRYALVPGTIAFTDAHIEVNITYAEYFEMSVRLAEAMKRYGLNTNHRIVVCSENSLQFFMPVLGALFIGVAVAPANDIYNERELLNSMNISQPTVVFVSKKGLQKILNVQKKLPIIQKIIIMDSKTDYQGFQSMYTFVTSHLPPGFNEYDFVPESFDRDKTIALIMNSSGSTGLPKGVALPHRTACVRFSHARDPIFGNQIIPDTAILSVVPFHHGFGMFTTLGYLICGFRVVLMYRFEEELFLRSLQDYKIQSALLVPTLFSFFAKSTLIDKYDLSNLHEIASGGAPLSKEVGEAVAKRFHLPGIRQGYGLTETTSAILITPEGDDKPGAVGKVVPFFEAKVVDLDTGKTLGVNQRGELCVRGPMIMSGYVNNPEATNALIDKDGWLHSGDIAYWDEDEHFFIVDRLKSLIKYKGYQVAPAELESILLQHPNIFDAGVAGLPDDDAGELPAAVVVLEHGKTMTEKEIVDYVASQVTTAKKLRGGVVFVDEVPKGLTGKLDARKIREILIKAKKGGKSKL
# Method in brief: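 Purified P. pyralis luciferase at 10 nM in 50 mM Tris Acetate (final), luminescence read within 5 minutes of enzyme addition to compounds. Activity normalised to PTC124 versus DMSO; concentration-response curves classed by r2, magnitude and activity.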
# [4] = qHTS profiling for inhibitors of Plasmodium falciparum proliferation (AID 504749); note: nearly all actives have a fitted effect of over 60% in size; settings: P. falciparum in erythrocytes, SYBR Green DNA, 72 h
# Method in brief: (§1)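 SYBR Green fluorescence (ex 485 nm, em 535 nm) reports parasite DNA after 72 h compound exposure of infected red cells at 0.3% parasitemia, 2.5% hematocrit; signal normalized to 0.29 uM artemisinin and vehicle wells.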
# 3D7 = experiment: as above; settings: P. falciparum in erythrocytes, SYBR Green DNA, 72 h; series mostly up to 12.8 µM
# Method in brief: as §1
# AS120 = experiment: as above; settings: P. falciparum in erythrocytes, SYBR Green DNA, 72 h; series mostly up to 12.8 µM
# Method in brief: as §1
# C2A = experiment: as above; settings: P. falciparum in erythrocytes, SYBR Green DNA, 72 h; series mostly up to 12.8 µM
# Method in brief: as §1
# CP185 = experiment: as above; settings: P. falciparum in erythrocytes, SYBR Green DNA, 72 h; series mostly up to 12.8 µM
# Method in brief: as §1
# CP191 = experiment: as above; settings: P. falciparum in erythrocytes, SYBR Green DNA, 72 h; series mostly up to 12.8 µM
# Method in brief: as §1
# CP192 = experiment: as above; settings: P. falciparum in erythrocytes, SYBR Green DNA, 72 h; series mostly up to 12.8 µM
# Method in brief: as §1
# CP217 = experiment: as above; settings: P. falciparum in erythrocytes, SYBR Green DNA, 72 h; series mostly up to 12.8 µM
# Method in brief: as §1
# CP238 = experiment: as above; settings: P. falciparum in erythrocytes, SYBR Green DNA, 72 h; series mostly up to 12.8 µM
# Method in brief: as §1
# CP247 = experiment: as above; settings: P. falciparum in erythrocytes, SYBR Green DNA, 72 h; series mostly up to 12.8 µM
# Method in brief: as §1
# CP250 = experiment: as above; settings: P. falciparum in erythrocytes, SYBR Green DNA, 72 h; series mostly up to 12.8 µM
# Method in brief: as §1
# CP262 = experiment: as above; settings: P. falciparum in erythrocytes, SYBR Green DNA, 72 h; series mostly up to 12.8 µM
# Method in brief: as §1
# ECU = experiment: as above; settings: P. falciparum in erythrocytes, SYBR Green DNA, 72 h; series mostly up to 12.8 µM
# Method in brief: as §1
# FAB9 = experiment: as above; settings: P. falciparum in erythrocytes, SYBR Green DNA, 72 h; series mostly up to 12.8 µM
# Method in brief: as §1
# SC27B = experiment: as above; settings: P. falciparum in erythrocytes, SYBR Green DNA, 72 h; series mostly up to 12.8 µM
# Method in brief: as §1
# [5] = molecular target: Ubiquitin carboxyl-terminal hydrolase 1 (Homo sapiens) (UniProt O94782); experiment: Inhibitors of USP1/UAF1: Pilot qHTS (AID 504865); settings: purified USP1/UAF1, Ub-rhodamine cleavage fluorescence; series mostly up to 114 µM;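 note: rhodamine fluorescence freed from ubiquitin-rhodamine substrate followed over time; top concentration of the series differs between compounds; nearly all actives have a fitted effect of over 35% in size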
# Chain of Ubiquitin carboxyl-terminal hydrolase 1 (Homo sapiens) (O94782 whole entry, looked up): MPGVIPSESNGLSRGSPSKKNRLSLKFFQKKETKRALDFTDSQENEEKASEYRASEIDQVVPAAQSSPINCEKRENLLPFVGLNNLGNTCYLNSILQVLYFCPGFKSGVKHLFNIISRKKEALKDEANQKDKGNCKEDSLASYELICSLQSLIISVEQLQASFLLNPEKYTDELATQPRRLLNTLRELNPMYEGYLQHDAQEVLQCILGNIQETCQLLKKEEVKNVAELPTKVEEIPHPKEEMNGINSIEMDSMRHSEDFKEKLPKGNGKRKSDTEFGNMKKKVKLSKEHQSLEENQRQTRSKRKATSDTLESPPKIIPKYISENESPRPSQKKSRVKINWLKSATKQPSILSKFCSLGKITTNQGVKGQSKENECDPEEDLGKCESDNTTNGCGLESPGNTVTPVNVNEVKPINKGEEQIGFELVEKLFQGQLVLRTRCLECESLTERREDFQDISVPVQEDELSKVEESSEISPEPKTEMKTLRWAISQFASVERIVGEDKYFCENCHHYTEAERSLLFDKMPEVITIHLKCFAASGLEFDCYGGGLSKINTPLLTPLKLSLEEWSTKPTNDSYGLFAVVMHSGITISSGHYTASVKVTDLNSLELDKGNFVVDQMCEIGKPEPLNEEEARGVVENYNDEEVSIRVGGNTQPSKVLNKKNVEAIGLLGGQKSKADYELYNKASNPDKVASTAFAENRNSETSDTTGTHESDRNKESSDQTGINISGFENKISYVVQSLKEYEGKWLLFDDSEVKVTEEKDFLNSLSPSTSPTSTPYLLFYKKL
# Method in brief: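 1nM USP1/UAF1 + cpd, 15 min RT; start w/ Ub-Rho 150nM final; kinetic FL 480/540 nm, 6 reads q60 s. Buffer 50mM HEPES pH 7.8, 0.5mM EDTA, 1mM TCEP, 0.01% Tween-20, 0.1 mg/ml BSA.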
# HB3 = experiment: qHTS profiling for inhibitors of Plasmodium falciparum proliferation (AID 504749); note: nearly all actives have a fitted effect of over 60% in size; settings: P. falciparum in erythrocytes, SYBR Green DNA, 72 h; series mostly up to 12.8 µM
# Method in brief: as §1
# [6] = measured here: cell count channel max response
# [7] = measured here: lipid channel max response
# [8] = at 12.8 µM (top of the series), parasite line A
# [9] = at 28.7 µM (top of the series), parasite line A
# [10] = at 28.7 µM (top of the series), parasite line B
smiles,measurement,setting,value
CCC(C)(C)C(=O)O[C@@H]1C[C@H](C)C=C2C=C[C@H](C)[C@@H](CC[C@H]3C[C@@H](O)CC(=O)O3)[C@H]21,"activity change, negative = inhibition",[1],-9.23% (inactive)
same,max response,[1]; [6],-10.9%
same,max response,[1]; [7],-20.7%
same,outcome,[2],inactive
same,Potency,[3],inactive
same,"activity, negative = inhibition",[4]; [8],-15.1% (inactive)
same,Potency,3D7,inactive
same,Potency,AS120,inactive
same,Potency,C2A,inactive
same,Potency,CP185,inactive
same,Potency,CP191,inactive
same,Potency,CP192,inactive
same,Potency,CP217,inactive
same,Potency,CP238,inactive
same,Potency,CP247,inactive
same,Potency,CP250,inactive
same,Potency,CP262,inactive
same,Potency,ECU,inactive
same,Potency,FAB9,inactive
same,Potency,SC27B,inactive
O[C@@](CCN1CCCC1)(c1ccccc1)C1CCCCC1,"activity change, negative = inhibition",[1],-0.986% (inactive)
same,max response,[1]; [6],-8.38%
same,max response,[1]; [7],-9.51%
same,outcome,[2],inactive
same,Potency,[5],inactive
same,Potency,[3],inactive
same,"activity, negative = inhibition",[4]; [8],-9.23% (inactive)
same,Potency,3D7,inactive
same,Potency,C2A,inactive
same,Potency,CP185,inactive
same,Potency,CP191,inactive
same,Potency,CP192,inactive
same,Potency,CP217,inactive
same,Potency,CP238,inactive
same,Potency,CP250,inactive
same,Potency,CP262,inactive
same,Potency,ECU,inactive
same,Potency,FAB9,inactive
same,Potency,HB3,inactive
same,Potency,SC27B,inactive
CCN[C@@H]1C[C@H](N)[C@H](O[C@H]2OC(CN)=CC[C@H]2N)[C@@H](O)[C@H]1O[C@H]1OC[C@@](C)(O)[C@@H](NC)[C@@H]1O,"activity change, negative = inhibition",[1],-1.78% (inactive)
same,max response,[1]; [6],-6.32%
same,max response,[1]; [7],-1.8%
same,outcome,[2],inactive
same,Potency,[3],inactive
same,"activity, negative = inhibition",[4]; [9],6.1% (inactive)
same,"activity, negative = inhibition",[4]; [10],14.9% (inactive)
same,Potency,3D7,inactive
same,Potency,AS120,inactive
same,Potency,C2A,inactive
same,Potency,CP185,inactive
same,Potency,CP191,inactive
same,Potency,CP192,inactive
same,Potency,CP217,inactive
same,Potency,CP238,inactive
same,Potency,CP247,inactive
same,Potency,CP250,inactive
same,Potency,CP262,inactive
same,Potency,ECU,inactive
same,Potency,FAB9,inactive
same,Potency,HB3,inactive
same,Potency,SC27B,inactive
CCN(CC)CCOC(=O)[C@@H](Cc1cccc2ccccc12)C[C@@H]1CCCO1,"activity change, negative = inhibition",[1],-5.4% (inactive)
same,max response,[1]; [6],-1.15%
same,max response,[1]; [7],-7.84%
same,outcome,[2],inactive
same,Potency,[5],inactive
same,Potency,[3],inactive
same,"activity, negative = inhibition",[4]; [8],5.1% (inactive)
same,"activity, negative = inhibition","[4]; at 12.8 µM (top of the series), parasite line B",10% (inactive)
same,Potency,3D7,inactive
same,Potency,AS120,inactive
same,Potency,C2A,inactive
same,Potency,CP185,inactive
same,Potency,CP191,inactive
same,Potency,CP217,inactive
same,Potency,CP238,inactive
same,Potency,CP247,inactive
same,Potency,CP250,inactive
same,Potency,CP262,inactive
same,Potency,ECU,inactive
same,Potency,FAB9,inactive
same,Potency,HB3,inactive
same,Potency,SC27B,inactive
c1ccc2c(c1)CCC[C@@H]2C1=NCCN1,"activity change, negative = inhibition",[1],1.29% (inactive)
same,max response,[1]; [6],4.77%
same,max response,[1]; [7],6.92%
same,outcome,[2],inactive
same,Potency,[5],inactive
same,Potency,[3],inactive
same,"activity, negative = inhibition",[4]; [9],13.7% (inactive)
same,"activity, negative = inhibition",[4]; [10],-0.664% (inactive)
same,Potency,3D7,inactive
same,Potency,AS120,inactive
same,Potency,C2A,inactive
same,Potency,CP185,inactive
same,Potency,CP191,inactive
same,Potency,CP192,inactive
same,Potency,CP217,inactive
same,Potency,CP238,inactive
same,Potency,CP247,inactive
same,Potency,CP250,inactive
same,Potency,CP262,inactive
same,Potency,ECU,inactive
same,Potency,FAB9,inactive
same,Potency,HB3,inactive
same,Potency,SC27B,inactive

# From PubChem BioAssay (NCATS)
